This passage reports outcome and Potency results from PubChem BioAssay (Tox21).

Results filed as inconclusive are left out. Values without a mark were called inactive. Calls of active or inactive are those of the source. Unless noted, calls come from the whole dose curve; as a rule, active = well fitted curve in the direction sought with a large enough effect in the repeat runs; inconclusive = weak or mixed curves; inactive = no such curve, though single readings can be large; an effect the other way counts as inactive or inconclusive.

Assay [1] is described as follows: qHTS assay to identify small molecule agonists of the vitamin D receptor (VDR) signaling pathway - cell viability counter screen (AID 743224). Note: series mostly up to about 63 µM; nearly all actives have a fitted effect of over 50% in size. The essentials: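 Compounds were pin-transferred onto VDR-bla cells plated 4 h earlier; following 16 h incubation at 37C, cell viability was quantified by CellTiter-Glo luminescence after 30 min at room temperature.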
In general terms: qHTS replaces the single test concentration by a dilution series.

Assay [2] can be described thus: qHTS assay to identify small molecule agonists of the NFkB signaling pathway (AID 1159509; active = well fitted curve in the direction sought with a large enough effect in the signal ratio in the repeat runs, not every such curve was filed as active; the % refers to the signal ratio; note: series mostly up to about 61 µM). The method in brief: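 Pathway activation was measured in ME-180 cells stably expressing beta-lactamase under NF-kB response element control. Substrate cleavage was read as the 460/530 nm emission shift after 5 hr compound incubation.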
Assay [3] in a line: qHTS assay to identify small molecule agonists of the endoplasmic reticulum stress response signaling pathway (AID 1159516; active = well fitted activation curve with a large enough effect in the signal ratio in the repeat runs, not every such curve was filed as active; the % refers to the signal ratio). The essentials:
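Using a HeLa line with an ESRE-driven beta-lactamase gene, agonist activity was measured by FRET substrate fluorescence (460 and 530 nm emission) after cells were treated with compounds for 5 hr at 37 C and 5% CO2.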

Assay [4] is described as follows: qHTS assay to identify small molecule agonists of the endoplasmic reticulum stress response signaling pathway - cell viability counter screen (AID 1159517; calls by dose curve;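 note: HeLa cells carrying an ER stress response element beta-lactamase reporter; series mostly up to about 61 µM; nearly all actives have a fitted effect of over 50% in size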). The method in brief:
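ESRE-bla HeLa cells (1,500/well) were plated overnight at 37 C and exposed to compounds for 5 hr. After the 2 hr beta-lactamase substrate read, CellTiter-Glo went into the same wells, and luminescence was read after 30 min at room temperature.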

Assay [5] is described as follows: qHTS assay to identify small molecule agonists of the AP-1 signaling pathway - cell viability counter screen (AID 1159525; calls by dose curve; note: nearly all actives have a fitted effect of over 55% in size). The method in brief:
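Intracellular ATP by Cell Titer Glo luminescence (30 min, RT) in the same ME-180 AP-1-bla wells after the 5 h compound exposure at 37 °C. Normalised to tetra n-octyl ammonium bromide and DMSO controls.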

Assay [6] can be described thus: qHTS assay to identify small molecule agonists of the AP-1 signaling pathway (AID 1159526; calls by dose curve).
Assay [7] concerns the target Retinoic acid receptor RXR-alpha (Homo sapiens) (UniProt P19793). As to the kind of experiment: qHTS assay to identify small molecule agonists of the RXR signaling pathway (AID 1159527; calls by dose curve; note: nearly all actives have a fitted effect of over 35% in size; note: potency is the fitted concentration of half-maximal effect). The essentials:
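Beta-lactamase reporter assay, agonist format. Engineered HEK 293T line, charcoal-stripped FBS at 2%, overnight (16 hr) exposure, fluorescence at 460 and 530 nm after 405 nm excitation.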

The nature of assay [8]: qHTS assay to identify small molecule agonists of the RXR signaling pathway - cell viability counter screen (AID 1159529).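 Note: HEK 293T cells carrying an RXR-alpha UAS beta-lactamase reporter; series mostly up to about 77 µM; nearly all actives have a fitted effect of over 50% in size.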 The method in brief:
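Same-well viability check after the LiveBLAzer FRET read: CellTiter-Glo added, luminescence measured after 30 min at room temperature. Reporter HEK 293T cells had been treated with compounds for 16 hr following a 5 hr preincubation.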

Assay [9] can be described thus: qHTS assay to identify small molecule antagonists of the retinoid acid receptor (RAR) signaling pathway - cell viability counter screen (AID 1159551). Note: nearly all actives have a fitted effect of over 35% in size. The essentials: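 ATP-based viability, C3RL4 cells, 6 h at 37 C with 1 uM final retinol co-added after compound; luminescence read 30 min post CellTiter-Glo, RT.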
Assay [10] in a line: qHTS assay to identify small molecule antagonists of the vitamin D receptor (VDR) signaling pathway - cell viability counter screen (AID 743225). Note: nearly all actives have a fitted effect of over 50% in size. The essentials: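 Luminescent cell viability (CellTiter-Glo) in VDR-bla HEK 293T cells after 16 h compound exposure at 37C in the presence of 3 nM final 1-alpha,25-dihydroxy vitamin D3.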
Assay [11] can be described thus: qHTS assay to identify small molecule antagonists of the retinoid-related orphan receptor gamma (ROR-gamma) signaling pathway - cell viability counter screen (AID 1159520). Note: nearly all actives have a fitted effect of over 50% in size. The essentials: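 Cytotoxicity was read from cellular ATP (CellTiter-Glo luminescence) after 16 hr at 37 C with 1 uM doxycycline induction. The inducer was added 2 hr after compound transfer to Tet-on ROR gamma CHO cells.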

Assay [12] deals with Nuclear receptor ROR-gamma (Homo sapiens) (UniProt P51449). In words: qHTS assay to identify small molecule antagonists of the retinoid-related orphan receptor gamma (ROR-gamma) signaling pathway (AID 1159521). The essentials: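 CHO cells expressing RORγ under a TET-on promoter, luciferase under RORE control. Dox 1 uM final, 16 h; compounds added 2 h prior. Luminescence decrease measured.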

Assay [13] is described as follows: qHTS assay to identify small molecule antagonists of the retinoic acid receptor (RAR) signaling pathway (AID 1159552; note: nearly all actives have a fitted effect of over 50% in size). The method in brief: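 Readout: luciferase luminescence, 30 min post-reagent at RT. Setup: C3RL4 RARE reporter cells, compounds plus retinol 1 uM final, 6 hr incubation at 37 C and 5% CO2.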
The nature of assay [14]: qHTS assay to identify small molecule agonists of the retinoic acid receptor (RAR) signaling pathway (AID 1159553). Note: potency is the fitted concentration of half-maximal effect. The method in brief:
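Quantitative high-throughput format: the Tox21 10K library was tested on C3RL4 RARE-luciferase cells for 6 hr at 37 C and 5% CO2, with luminescence measured after a 30 min room-temperature reagent step.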

Assay [15] in a line: qHTS assay to identify small molecule agonists of the NFkB signaling pathway - cell viability counter screen (AID 1159515; calls by dose curve; note: series mostly up to about 61 µM; nearly all actives have a fitted effect of over 55% in size). The essentials:
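Parallel cytotoxicity counter screen in ME-180 cells carrying an NFkB-response-element beta-lactamase reporter, 2,000 cells/well. Compound exposure lasted 5 hr at 37 C, 5% CO2. Cell viability was quantified by CellTiter-Glo luminescence.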

Chain of Retinoic acid receptor RXR-alpha (Homo sapiens) (P19793 whole entry, looked up): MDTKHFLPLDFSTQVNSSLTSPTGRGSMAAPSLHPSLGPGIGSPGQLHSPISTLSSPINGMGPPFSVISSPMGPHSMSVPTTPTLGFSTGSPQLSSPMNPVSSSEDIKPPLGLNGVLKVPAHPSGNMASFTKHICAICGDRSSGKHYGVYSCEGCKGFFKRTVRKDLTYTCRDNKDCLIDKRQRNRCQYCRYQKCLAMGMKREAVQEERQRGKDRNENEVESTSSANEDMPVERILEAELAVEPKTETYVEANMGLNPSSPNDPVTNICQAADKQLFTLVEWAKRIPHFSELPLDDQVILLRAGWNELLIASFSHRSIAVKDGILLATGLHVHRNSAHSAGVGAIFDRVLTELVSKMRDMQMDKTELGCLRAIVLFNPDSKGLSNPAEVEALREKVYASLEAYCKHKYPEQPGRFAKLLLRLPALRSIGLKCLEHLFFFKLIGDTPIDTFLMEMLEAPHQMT

Consider `CC(C)COC(=O)c1ccccc1O`, for which the call in assay [1], in assay [2], in assay [3], in assay [4], in assay [5] and in assay [9] was inactive. Further, the Potency entry in assay [6], in assay [7] and in [8] was “inactive” in each case.
In the case of `Nc1ccc2cc(S(=O)(=O)O)ccc2c1`, the outcome in assay [1], in assay [10], in [2], in assay [3], in assay [5] and in [9] was inactive. In addition, the Potency result in assay [11], in [12], in assay [6], in [7] and in [8] was “inactive” throughout.
For `O=c1[nH]c2ccccc2c(=O)n1CCCl`, the result in assay [1], in assay [2], in assay [3], in assay [4], in [5] and in assay [9] was inactive. The Potency result in [12], in [6] and in [7] was “inactive” each time.
Turning to `OCCN1C[C@H](O)[C@@H](O)[C@H](O)[C@H]1CO`, the molecule was called inactive in assay [1], in assay [10], in assay [2], in assay [3], in [4] and in assay [5]. In addition, the call in [9] was inactive. In addition, the Potency result in assay [11], in assay [12], in assay [6], in assay [7] and in [8] was “inactive” each time.
Take `CN1[C@@H]2CC[C@H]1CC(NC(=O)n1c(=O)[nH]c3ccccc31)C2` (stereo partly drawn): the molecule was classed as inactive in assay [1], in assay [10], in [2], in assay [3], in [4] and in [5]. Moreover, the result in [9] was inactive. In addition, the Potency entry in [12], in assay [6] and in assay [7] was “inactive” each time.
Regarding `CCC(=O)Nc1cccc(N)c1`, the result in assay [1], in [2], in [3], in assay [5] and in [9] was inactive. Also, the Potency entry in assay [6], in assay [8], in [13] and in assay [14] was “inactive” each time.
On to `CCN1CCN(c2cc3c(cc2F)c(=O)c(C(=O)O)cn3C2CC2)CC1`, for which the molecule was called inactive in assay [1], in assay [10], in [15], in [3], in [5] and in assay [9]. Besides, the Potency entry in assay [11], in assay [6], in assay [7] and in [8] was “inactive” each time.
For the molecule `CN(C)N=Nc1ccccc1`, the result in assay [1], in assay [10], in [3] and in assay [5] was inactive. Moreover, the Potency result in [11], in assay [12], in [6], in assay [7] and in assay [8] was “inactive” each time.
`CC(C)(C)CC(C)(C)N`: the outcome in [1], in [10], in assay [15], in [3], in [4] and in assay [5] was inactive. Moreover, the result in assay [9] was inactive. Further, the Potency result in [11], in assay [12] and in assay [6] was “inactive” in each case. The Potency in assay [7] was 2.12 µM (active).
Turning to `CCC(=O)/C=C/c1ccc(OC)cc1`, the molecule was classed as inactive in assay [1], in assay [15], in [3], in [4], in [5] and in [9]. Besides, the Potency result in assay [11], in assay [12], in assay [6], in [8] and in assay [13] was “inactive” in each case. For the same molecule, the Potency in assay [14] is 61.1 µM (active).
`c1ccc(CCCc2ccccn2)cc1`: the molecule was called inactive in [1], in [10], in assay [15], in assay [3], in assay [4] and in assay [5]. In addition, the call in [9] was inactive. The Potency result in assay [6], in assay [7] and in [8] was “inactive” in each case.
For the molecule `CC1CCN(CCCC(=O)c2ccc(F)cc2)CC1`, the outcome in assay [15], in [3], in assay [4], in assay [5] and in assay [9] was inactive. The Potency result in [12], in assay [6], in [7] and in assay [8] was “inactive” in each case.
As to `C=CC(=O)OCCCCCC`, the molecule was classed as inactive in [1], in assay [10], in [15], in [3], in assay [5] and in assay [9]. Also, the Potency entry in assay [11], in [6] and in [7] was “inactive” in each case.
Take `CCCCCCCCC=O`: the call in assay [1], in assay [15], in assay [3], in assay [4], in assay [5] and in assay [9] was inactive. Further, the Potency entry in assay [11], in assay [6] and in assay [7] was “inactive” in each case.
With `OCc1ccccn1`, the molecule was called inactive in [10], in assay [15], in assay [3], in assay [4], in assay [5] and in assay [9]. Further, the Potency entry in assay [11], in [12], in assay [6] and in assay [7] was “inactive” each time.
In the case of `O=[N+]([O-])c1ccc(CCO)cc1`, the outcome in [1], in [10], in [15], in [3], in assay [4] and in [5] was inactive. Further, the molecule was classed as inactive in assay [9]. The Potency result in [11], in assay [12], in [6], in assay [7] and in assay [8] was “inactive” throughout.
In the case of `CCCCC=O`, the call in assay [1], in [10], in assay [15], in assay [3], in [5] and in assay [9] was inactive. Further, the Potency result in assay [12], in assay [6] and in assay [8] was “inactive” each time. Further, the Potency in assay [7] is 17.4 µM (active).
For the molecule `Cc1ccc(N)cc1[N+](=O)[O-]`, the call in assay [1], in assay [10], in assay [15], in assay [3] and in [5] was inactive. Also, the Potency result in assay [11], in [12], in [6], in assay [7] and in [8] was “inactive” throughout.
With `C=C(C)[C@H]1CC=C(C)CC1`, the molecule was called inactive in assay [1], in [15], in assay [3], in [4] and in [5]. Besides, the Potency result in [11], in assay [6], in assay [7] and in assay [8] was “inactive” in each case.
`COC(=O)C1=C(C)NC(C)=C(C(=O)OCC(C)=O)C1c1ccccc1[N+](=O)[O-]` (stereo not drawn): the call in [1], in [10], in assay [15], in [3], in assay [4] and in [5] was inactive. For the same molecule, the molecule was classed as inactive in assay [9]. For the same molecule, the Potency entry in assay [11], in [12], in assay [6], in assay [7], in [13] and in assay [14] was “inactive” in each case.
For `COC[C@H](c1ccc(C(F)(F)F)cc1)N1CCN(C2(C)CCN(C(=O)c3c(C)ncnc3C)CC2)C[C@H]1C`, the molecule was called inactive in assay [1], in assay [10], in [3], in assay [5] and in assay [9]. Also, the Potency entry in assay [11], in assay [12], in assay [6] and in assay [7] was “inactive” each time.
`CCCCCCC(CCCCCCCCCCC(=O)OCC(COC(C)=O)OC(C)=O)OC(C)=O` (stereo not drawn): the result in [1], in assay [10], in [15], in [3], in [4] and in assay [5] was inactive. Also, the Potency result in [11], in assay [12], in [6], in assay [7] and in assay [8] was “inactive” each time.
